# Measured values from publication PMC12136788.
# Substitutions are numbered along the chain they refer to. Whole data set: some 24,000 sequences, median “enrichment r” near 0.99, cut for the highest 2% near 3.7. This excerpt belongs to a sample that is enriched for the highest values.
# T1: UNK ZnF1-3 (human, UniProt Q9C0B0 31-174)
# T1 sequence: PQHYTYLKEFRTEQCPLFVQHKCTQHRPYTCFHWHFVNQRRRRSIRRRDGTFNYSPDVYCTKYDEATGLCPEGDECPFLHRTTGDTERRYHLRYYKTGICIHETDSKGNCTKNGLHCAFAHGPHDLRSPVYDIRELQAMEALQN
# B1: chr1:151206805:151206806:+_ENSG00000143398_ENST00000349792|hu_hu|FALSE|FALSE (ssRNA)
# RNA: GGGAGUUCUACAGUCCGACGAUCCUUCUCUCGCUCUUUCUGGGAAGCCCGCCGUUUGUAGGUUGAGCCUUUGAGGUCAUAUUUGAUAUGCAUUUUUACCGAUCUUGGUAAAAGAUUGUUCAUCACCACAAUCCGAAUGUUCUUCAACAGAGGAUUGAGCAUCA
# B2: chr1:95362928:95362929:-_ENSG00000117519_ENST00000538964|hu_hu|motif|central (ssRNA)
# RNA: GGGAGUUCUACAGUCCGACGAUCAGACCACAUUUAGCAAUAAGCAUGAGUUUAGUCUUCCAUGUAGAAACCAGAUACACGGAACUGUAAAAAAAAAAAAAAAAAAAAAAAGUUUCCUAUUGUUUGAAAAUACCAGUUUAAUAUCAACAGAGGAUUGAGCAUCA
# B3: chr3:25639645:25639646:-_ENSG00000077097_ENST00000264331|hu_mus|FALSE|FALSE (ssRNA)
# RNA: GGGAGUUCUACAGUCCGACGAUCAUCAGACAACACAUGACAUUUCAAUGAGUAAAAAAGAGCAUAAAACUGUAUGUGUAAGAACAAAAUGUUAAAAGGCCUACCACAAUAAUAAAAAACCAUCAAUUACAUCAUCACAUUAAACAACAGAGGAUUGAGCAUCA
# B4: chr17:64801638:64801639:+_ENSG00000154229_ENST00000413366|hu_mus|hu_hu_hu_mus_False|28_88 (ssRNA)
# RNA: GGGAGUUCUACAGUCCGACGAUCUAUAUAUAUAUAUACAUAUGUACACAUAUGUAGUAAAACCCUAGUUAAACGUGUAAAGUAGCCAUUCAUUUUUAAAAUUACAUCUACAUUUAAAAAUUAAUAUAUCUGAUAGAGUGCCAGCAACAGAGGAUUGAGCAUCA
# B5: chr17:64801638:64801639:+_ENSG00000154229_ENST00000413366|hu_mus|hu_hu_hu_mus_False|78_98 (ssRNA)
# RNA: B4 RNA with C38U, U42C, G43A, U44C, G53A, A60G, C62G, U114A
# B6: chr1:84720644:84720645:-_ENSMUSG00000026219_ENSMUST00000027421|mus_hu|FALSE|FALSE (ssRNA)
# RNA: GGGAGUUCUACAGUCCGACGAUCUGAAUUUUAAAUUAGAUCUUAACUGGAGAGAACAUGGGACAACAGAAGCCCAUGGGUAACGAAAAUUUGAGAACUGUGAGUUGUAUACAAAAAAAAAACUGUGAGCUGCACAGAUAAUAACAACAGAGGAUUGAGCAUCA
# B7: chr7:90019630:90019631:+_ENSMUSG00000057706_ENSMUST00000082237|mus_hu|motif|central (ssRNA)
# RNA: GGGAGUUCUACAGUCCGACGAUCUAUAUCACUGAAUAGAAAAUAUGCUGGGUGAAGCAGAUCUAGAAGAUUUGUCUGAACCGGUAAAAUCUCCAUCCCAACAGAAUACUGUUCAAAACAUUACACAUUUUAUGGUUGUAAUUCCAACAGAGGAUUGAGCAUCA
# B8: 135118432_135118552_3022_ncRNA_ENSMUSG00000030795_ENSMUST00000128851|mouse|control|control (ssRNA)
# RNA: GGGAGUUCUACAGUCCGACGAUCAUGAGCAAUACACUCAAGAUCUUUCUUGUAGUCCACACCUUCCUUCCCAGAUCUAGUUCCUAUAUAUUUGUCUGAGUACAUAUGUAGAAUUGCAUUGACAUCACUAUUUAAUAUAAAUAUCAACAGAGGAUUGAGCAUCA
# B9: chr5:69964302:69964303:+_ENSMUSG00000029208_ENSMUST00000154728|mus_hu|FALSE|FALSE (ssRNA)
# RNA: GGGAGUUCUACAGUCCGACGAUCUGCAGUCUGGUUUGUUCGUUGGCUGAAUAAACAUGGGAGCUGAGAGCUCUGGAGAAAUACAGCCAUUUACUGGCUGUGAAAUCUCAAGUUAACUACUCUAAAAUCGCUUCGAUUAUGAAACAACAGAGGAUUGAGCAUCA
# B10: chr11:9468696:9468697:+_ENSG00000205339_ENST00000379719|hu_hu|FALSE|FALSE (ssRNA)
# RNA: GGGAGUUCUACAGUCCGACGAUCCAUUAACAAUAAUGUGAAAAUUAGAAUUAUGAAUUCAAAAAGCAGUGAAGUCUGAAAAUUUAAAAAGUAGACUAGGUAUUAGGGGAUUAAAGGUAAAGGAAGACGAGAAUGUUUCUUUAACAACAGAGGAUUGAGCAUCA
# B11: chr17:64801638:64801639:+_ENSG00000154229_ENST00000413366|hu_mus|hu_hu_hu_mus_False|1_98 (ssRNA)
# RNA: B4 RNA with C38U, U42C, G43A, U44C, G53A, U114A, A142C, G143A
# B12: chr4:175231952:175231953:+_ENSG00000164118_ENST00000503780|hu_hu|motif|central (ssRNA)
# RNA: GGGAGUUCUACAGUCCGACGAUCAUUCAGAAGGUCCAUGUCACUACAAGAAGCGUAGUCUUCACUAACUUCAUUAAACUCGGUAAAUUCAUCAUUCUUUUUAGACAAAAGCAUUUCUGUUUCAAGAAGAGUGACACGACUAAGCAACAGAGGAUUGAGCAUCA
# Target: T1, UNK ZnF1-3
# Experiment: nsRBNS (natural sequence RNA bind-n-seq); RBNS binding buffer (assumed for nsRBNS): 25 mM Tris pH 7.5, 150 mM KCl, 3 mM MgCl2, 0.01% Triton X-100, 500 ug/ml BSA, 20 U/ml SUPERase-In, 4 C; UNK is unkempt and MSI1 is Musashi-1; names of the RNAs are library labels; protein concentration not given here; high values mean tight binding
row,Binder,binding signal [enrichment R]
1,B1,0.464
2,B2,5.33
3,B3,1.63
4,B4,3.46
5,B5,3.51
6,B6,5.25
7,B7,0.76
8,B8,1.78
9,B9,0.663
10,B10,5.89
11,B11,4.56
12,B12,0.772
